# Results from PubChem BioAssay.
# Active and inactive are the calls of the source. Unless noted, no rule for the calls is given here.
# Columns and labels:
# [1] = A549 cell viability effects, profiling panel, calcein-AM fluorescence, 48 h, basal (AID 1162); conditions: higher = more signal; also: test concentration not given here
# [2] = adipocyte viability effects, profiling panel, cell-based, 3T3-L1 adipocytes, calcein-AM fluorescence, 48 h, basal (AID 1163); conditions: 3T3-L1 adipocytes viability, higher = more signal; also: test concentration not given here
# [3] = HepG2 cell viability effects, profiling panel, calcein-AM fluorescence, 48 h, basal (AID 1164); conditions: higher = more signal; also: test concentration not given here
# [4] = MM1S cell viability effects, profiling panel, calcein-AM fluorescence, 48 h, basal (AID 1165); conditions: higher = more signal;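 also: viability of MM1S multiple myeloma cells under basal unstimulated conditions; test concentration not given here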
# [5] = basal RPMI8226 viability, no added stimulus, profiling panel, cell-based, calcein-AM fluorescence, 48 h, PK04 Diversity Set (AID 1166); conditions: RPMI8226 myeloma viability, higher = more signal;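 also: cells grown under basal conditions without added stimulus; test concentration not given here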
# [6] = basal HepG2 mitochondrial membrane potential changes, profiling panel, cell-based, JC-1 fluorescence, 24 h, 100 nL compound (AID 1167); conditions: higher = more signal; also: test concentration not given here
# [7] = basal 3T3-L1 adipocyte mitochondrial potential changes, profiling panel, cell-based, JC-1 fluorescence, 3T3-L1 adipocytes, 24 h, 100 nL compound (AID 1168); conditions: JC-1 mitochondrial fluorescence, higher = more signal, called active from +8 up or from −8 down; also: test concentration not given here
# [8] = basal RPMI8226 mitochondrial membrane potential changes, profiling panel, cell-based, JC-1 fluorescence, 24 h, 100 nL compound (AID 1169); conditions: RPMI8226 myeloma, JC-1 mitochondrial potential fluorescence, higher = more signal; also: test concentration not given here
# [9] = basal MM1S mitochondrial membrane potential changes, profiling panel, cell-based, JC-1 fluorescence, 24 h, 100 nL compound (AID 1170); conditions: higher = more signal; also: test concentration not given here
# [10] = A549 lung cancer cell viability effects, profiling panel, resazurin fluorescence, 24 h, PK04 Diversity Set (AID 1171); conditions: higher = more signal, called active from +8 up or from −8 down; also: test concentration not given here
# [11] = HepG2 liver cancer cell viability effects, profiling panel, resazurin fluorescence, 24 h, PK04 Diversity Set (AID 1172); conditions: higher = more signal; also: test concentration not given here
# [12] = basal S. cerevisiae growth modulation, no modifier, primary screen, OD600, strain BY4716, 24 h, basal condition (AID 1173); conditions: OD600, 24 h, higher = more signal, called active from +8 up or from −8 down
# [13] = MM1S myeloma cell viability, profiling panel, resazurin fluorescence, basal, 24 h, PK04 Diversity Set (AID 1174); conditions: higher = more signal, called active from +8 up or from −8 down;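 also: MM1S multiple myeloma cell line; test concentration not given here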
# [14] = target: Dihydroorotate dehydrogenase (quinone), mitochondrial (Plasmodium falciparum (isolate 3D7)) (UniProt Q08210); experiment: PfDHODH enzyme inhibitors, primary screen, biochemical, C-terminal His tag, absorbance 600 nm (AID 1175); conditions: DCIP absorbance 600 nm, higher = more signal, called active from +8 up or from −8 down;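 also: recombinant parasite enzyme with a five histidine tag at its C terminus; test concentration not given here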
# Sequence of Dihydroorotate dehydrogenase (quinone), mitochondrial (Plasmodium falciparum (isolate 3D7)) (Q08210 whole entry, looked up): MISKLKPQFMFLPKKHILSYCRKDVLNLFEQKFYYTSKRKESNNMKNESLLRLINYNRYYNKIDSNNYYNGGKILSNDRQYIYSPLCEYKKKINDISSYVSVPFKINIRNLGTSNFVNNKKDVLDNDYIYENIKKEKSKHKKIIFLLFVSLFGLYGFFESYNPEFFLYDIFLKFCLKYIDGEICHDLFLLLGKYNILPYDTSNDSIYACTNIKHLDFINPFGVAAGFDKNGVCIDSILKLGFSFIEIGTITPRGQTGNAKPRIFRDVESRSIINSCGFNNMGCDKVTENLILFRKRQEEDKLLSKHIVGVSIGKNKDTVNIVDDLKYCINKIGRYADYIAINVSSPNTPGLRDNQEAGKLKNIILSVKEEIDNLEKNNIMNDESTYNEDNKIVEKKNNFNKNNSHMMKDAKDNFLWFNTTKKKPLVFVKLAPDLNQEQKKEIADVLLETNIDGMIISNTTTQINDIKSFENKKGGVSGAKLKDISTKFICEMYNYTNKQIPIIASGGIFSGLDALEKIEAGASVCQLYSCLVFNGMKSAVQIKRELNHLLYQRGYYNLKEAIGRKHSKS
# [15] = P. aeruginosa biofilm formation inhibitors, primary screen, strain PAO1, LB-PBS medium, absorbance 600 nm (AID 1176); also: test concentration not given here; conditions: P. aeruginosa PAO1 growth/biofilm, A600, 12 h; higher = more signal
# [16] = S. cerevisiae RM11-1a growth modifiers, primary screen, strain RM11-1a, OD600, basal, 24 h (AID 1177); conditions: OD600, 24 h, higher = more signal, called active from +8 up or from −8 down;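 also: cultures grown under basal conditions with no added stressor; test concentration not given here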
# [17] = E. coli acrAB mutant growth effects, primary screen, E. coli filamentation inducers, strain DRC39, OD650, 24 h (AID 1178); conditions: higher = more signal, called active from +8 up or from −8 down;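 also: growth measured as culture turbidity by optical density at 650 nm; test concentration not given here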
# [18] = E. coli acrAB mutant growth effects, primary screen, E. coli filamentation inducers, strain DRC39, OD650, 48 h (AID 1179);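 also: screen aims at cell division blockers that make cells filament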; conditions: E. coli DRC39 delta-acrAB growth, higher = more signal, called active from +8 up or from −8 down
# [19] = RPMI8226 myeloma cell viability, profiling panel, resazurin fluorescence, basal, 24 h, PK04 Diversity Set (AID 1180); conditions: higher = more signal;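 also: RPMI8826 multiple myeloma cell line at 5000 cells per well; test concentration not given here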
# [20] = target: E3 ubiquitin-protein ligase XIAP (Homo sapiens) (UniProt P98170); experiment: XIAP binders, primary screen, biophysical, small-molecule microarray, fluorescence 635 nm (AID 1181); conditions: small-molecule microarray binding, higher = more signal;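 also: score merges 667 nm emission and signal to noise over triplicate slides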
# Sequence of E3 ubiquitin-protein ligase XIAP (Homo sapiens) (P98170 whole entry, looked up): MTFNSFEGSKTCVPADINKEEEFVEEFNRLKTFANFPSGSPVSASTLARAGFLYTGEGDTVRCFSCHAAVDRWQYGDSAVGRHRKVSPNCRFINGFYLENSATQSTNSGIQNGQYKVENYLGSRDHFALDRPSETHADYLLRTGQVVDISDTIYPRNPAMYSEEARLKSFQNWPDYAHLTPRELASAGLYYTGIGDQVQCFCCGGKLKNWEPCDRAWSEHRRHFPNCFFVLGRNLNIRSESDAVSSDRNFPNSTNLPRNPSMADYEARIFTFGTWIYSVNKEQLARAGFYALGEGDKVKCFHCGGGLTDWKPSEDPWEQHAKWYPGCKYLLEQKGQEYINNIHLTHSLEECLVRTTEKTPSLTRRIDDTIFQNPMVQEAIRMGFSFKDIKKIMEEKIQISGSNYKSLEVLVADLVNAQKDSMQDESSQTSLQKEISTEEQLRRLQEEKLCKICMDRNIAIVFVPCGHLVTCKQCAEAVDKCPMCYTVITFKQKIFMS
SMILES,z-score [1],z-score [2],z-score [3],z-score [4],z-score [5],z-score [6],z-score [7],z-score [8],z-score [9],z-score [10],z-score [11],z-score [12],z-score [13],composite z-score [14],z-score [15],z-score [16],z-score [17],z-score [18],z-score [19],composite z-score [20]
COC(=O)[C@@]1(Cc2ccc(F)cc2)[C@H]2c3cc(C(=O)N(C)C)n(CC4CC4)c3C[C@H]2CN1C(=O)c1ccccc1,-0.654,0.128,-0.0517,-2.21,-3.32,1.41,-0.708 (inactive),-0.858,-1.21,-1.38 (inactive),-0.881,1.78 (inactive),-1.37 (inactive),-0.0778 (inactive),0.206 (inactive),0.479 (inactive),-0.868 (inactive),-0.398 (inactive),-2.09,0.454
CN1C(=O)C2C=CC(C(O)c3ccccc3)N(Nc3ccccc3)C2C1=O (stereo not given),-1.3,-0.559,-0.761,-1.4,0.362,-1.69,-0.441 (inactive),0.636,-0.207,-1.26 (inactive),-1.05,-0.506 (inactive),-1.83 (inactive),0.0323 (inactive),1.67 (inactive),0.166 (inactive),-1.17 (inactive),-1.29 (inactive),-1.52,0.0651
[N-]=[N+]=NCc1ccccc1[C@@H]1OC(c2ccc(OCCCO)cc2)=N[C@]1(CCS(=O)(=O)c1ccccc1)C(=O)NCCN1CCOCC1,1.68,-0.0282,1.61,0.377,0.501,0.374,0.995 (inactive),0.127,-0.806,-0.597 (inactive),-1.13,-0.276 (inactive),-0.346 (inactive),0.328 (inactive),0.286 (inactive),0.935 (inactive),0.239 (inactive),0.564 (inactive),-0.185,0.703
COCCOC(=O)N1C(=O)[C@@]2(c3cc(C#CC4=CCCCC4)ccc31)[C@H](C(N)=O)[C@H]1C(=O)O[C@H](c3ccccc3)[C@H](c3ccccc3)N1[C@@H]2c1ccc(OCCO)cc1,-0.0731,-0.605,0.575,-2.37,-2.99,-2.31,1.22 (inactive),-0.799,-1.82,-2.15 (inactive),-0.746,1.04 (inactive),-1.95 (inactive),0.948 (inactive),1.67 (inactive),2.53 (inactive),0.0123 (inactive),0.505 (inactive),-3.18,-0.102
C=C(CCCC)/C(=C/C[C@@H](OC(C)=O)c1ccccc1OCCO)c1cnc2ccccc2c1,-0.865,1.79,-0.749,-2.72,-3.31,0.749,-1.17 (inactive),-0.691,0.61,-1.21 (inactive),-1.25,-1.66 (inactive),-0.614 (inactive),-7.22 (inactive),0.191 (inactive),0.862 (inactive),-0.765 (inactive),-0.587 (inactive),-0.52,-0.198
C=C(C)C1C(=C)CN([C@H](CO)c2ccccc2)C1=O (stereo not given in full),-0.488,0.783,-0.764,0.0188,-2.01,-0.113,0.113 (inactive),-0.175,-0.761,1.02 (inactive),1.04,-2.16 (inactive),0.267 (inactive),-0.232 (inactive),-0.611 (inactive),0.229 (inactive),0.692 (inactive),-0.829 (inactive),-0.403,-0.11
NCCCCCNC(=O)[C@@H]1C[C@@H]2C(=O)NCC(=O)N2[C@@H]1c1ccc(O)cc1,0.685,-0.366,0.678,0.545,0.895,1.32,0.114 (inactive),-0.0558,-0.408,0.508 (inactive),0.0154,-0.54 (inactive),0.236 (inactive),-1.28 (inactive),0.227 (inactive),0.225 (inactive),0.121 (inactive),0.654 (inactive),-0.9,0.348
C=CCNC(=O)[C@@H]1[C@H]2C(=O)O[C@H](c3ccccc3)[C@H](c3ccccc3)N2[C@H](c2ccc(OCCO)cc2)[C@@]12C(=O)Nc1ccc(C#CCCO)cc12,-1.11,0.422,1.27,-0.563,0.256,1.1,0.0466 (inactive),-0.591,-0.183,0.344 (inactive),-0.13,1.02 (inactive),-0.185 (inactive),-1.24 (inactive),1.66 (inactive),-0.114 (inactive),-0.194 (inactive),0.184 (inactive),-0.114,-0.157
CCOC(=O)[C@H]1C/C=C/C[C@H](C(=O)OCC)C(=O)O[C@H]2[C@@H](OC)O[C@H](CO)[C@@H](OC(=O)Nc3cccc(F)c3)[C@@H]2OC1=O,-3.9,-0.502,-5.19,-3.3,-4.16,-3.56,1.84 (inactive),-0.959,-1.99,-5.95 (inactive),-5.49,-0.218 (inactive),-9.05 (active),-0.0103 (inactive),1.74 (inactive),1.84 (inactive),0.675 (inactive),1.23 (inactive),-7.34,0.125
C=CC[C@@]1(C(N)=O)N=C(c2ccc(OCCCO)cc2)O[C@@H]1c1ccccc1CN=[N+]=[N-],0.0465,1.69,0.0287,0.204,-0.189,-2.45,-0.337 (inactive),-0.231,-1.79,-0.29 (inactive),0.165,-0.935 (inactive),0.348 (inactive),-0.0357 (inactive),0.426 (inactive),-0.742 (inactive),0.793 (inactive),-0.597 (inactive),0.093,-0.201
COC(=O)[C@@]1(Cc2ccccc2)[C@H]2c3cc(C(=O)N4CCCC4)n(Cc4nc5ccccc5[nH]4)c3C[C@H]2CN1C(=O)c1ccccc1,-0.579,0.887,-0.537,-2.39,-2.19,1.73,-0.807 (inactive),-0.863,-0.81,-0.178 (inactive),-0.415,1.22 (inactive),-1.66 (inactive),0.374 (inactive),0.687 (inactive),0.759 (inactive),-0.538 (inactive),-1.1 (inactive),-1.3,0.119
COCCCN1C(=O)[C@@]2(c3ccc([N+](=O)[O-])cc3)CC(=O)N(C3CCCCC3)[C@@H]2c2ccc(CO)cc21,-0.794,-1.03,0.14,0.819,-1.23,-0.393,0.939 (inactive),-0.739,-0.847,-1.18 (inactive),-0.207,1.12 (inactive),-0.559 (inactive),-26.4 (active),0.158 (inactive),0.0091 (inactive),-0.0215 (inactive),-0.13 (inactive),-0.837,-0.37
C=CCOC(=O)[C@@H]1[C@H]2C(=O)O[C@H](c3ccccc3)[C@H](c3ccccc3)N2[C@H](c2ccc(OCCOC(=O)[C@@H]3C[C@@H]4C(=O)N[C@@H](CCCCN(C)C)C(=O)N4[C@@H]3c3ccc(O)cc3)cc2)[C@@]12C(=O)Nc1ccc(I)cc12,-0.303,-0.247,0.295,-0.7,-0.857,-1.93,-0.171 (inactive),-0.95,-1.45,0.417 (inactive),0.883,-0.955 (inactive),-0.078 (inactive),-0.262 (inactive),0.531 (inactive),1.65 (inactive),-0.821 (inactive),0.0885 (inactive),-0.153,-0.157
O=C1c2ccccc2[C@](Cc2ccccc2I)(C(=O)NC2CC2)[C@H](c2ccc(CO)cc2)N1C1CCCCC1,0.818,0.835,0.677,-1.02,-1.98,2.11,0.252 (inactive),-0.482,-0.299,0.91 (inactive),-0.13,0.404 (inactive),0.516 (inactive),1.06 (inactive),0.304 (inactive),2.64 (inactive),-0.0781 (inactive),-0.585 (inactive),0.549,-0.0426
[N-]=[N+]=NCc1ccccc1C[C@]1(C(=O)NCC(O)CO)N=C(c2ccc(OCCCO)cc2)O[C@H]1c1ccccc1 (stereo not given in full),-0.691,0.0311,-1.25,-2.42,-1.81,-1.31,-0.142 (inactive),-0.547,-0.727,-0.246 (inactive),-0.237,-1.16 (inactive),-0.525 (inactive),0.105 (inactive),0.826 (inactive),0.125 (inactive),-0.376 (inactive),-0.193 (inactive),-0.977,0.035
COc1ccc(C(O)C2C=CC3C(=O)N(C)C(=O)C3N2N2CCCCC2)c2ccccc12 (stereo not given),-1.01,-1.14,-0.086,-0.142,0.768,-0.874,-1.08 (inactive),-0.0496,0.028,-0.825 (inactive),-1.2,-1.78 (inactive),-1.64 (inactive),0.238 (inactive),0.503 (inactive),0.806 (inactive),-0.413 (inactive),-0.68 (inactive),-1.71,-0.202
O=C1O[C@H](c2ccccc2)[C@H](c2ccccc2)N2[C@H]1[C@@H](C(=O)O)[C@]1(C(=O)Nc3ccc(C#CCCO)cc31)[C@H]2c1ccc(O)cc1,1.46,0.339,-0.215,0.536,0.858,-0.308,-0.395 (inactive),-0.896,-0.565,1.52 (inactive),1.11,-0.326 (inactive),1.5 (inactive),0.158 (inactive),0.0568 (inactive),0.0737 (inactive),0.994 (inactive),1.69 (inactive),1.14,-0.127
CC1CC/C=C\[C@H]2OC34C=CCN(c5ccc(Cl)cc5)C(=O)[C@H]3N(CCO)C(=O)[C@]4(C)C2C(=O)O1 (stereo not given in full),-0.562,0.594,0.107,0.246,0.0105,-0.472,-0.54 (inactive),0.27,2.04,-0.428 (inactive),-0.349,-0.152 (inactive),-1.13 (inactive),-0.0582 (inactive),0.0962 (inactive),-0.245 (inactive),-0.135 (inactive),-0.672 (inactive),0.102,-0.0785
